The list is not random: actives were taken first. Their share in the collection is about 3%.
NLRP3 yeast inh: blocks the NALP3 inflammasome reconstituted in yeast | Yeast reconstituted NLRP3/ASC/caspase-1, beta-gal luminescence, 24 h | inhibition, % at 10 µM | 330,000 compounds, 0.39% hits;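 active = inhibition of 50% or more; inactive = inhibition below 50%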
CHT block: inhibits the human high affinity choline transporter; Q9GZV3; CHT-expressing cells, membrane potential dye, choline response; active compounds read low; B-score at 10 µM; 310,000 compounds, 0.86% hits;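 active = B-score over 3 SD under the library average, and starting fluorescence ratio not unusually high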;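 note: choline stimulus applied at its EC90 after an EC20 pre-addition; B-score computed on integrated fluorescence ratio after choline addition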
Target sequence (Q9GZV3 whole entry, looked up): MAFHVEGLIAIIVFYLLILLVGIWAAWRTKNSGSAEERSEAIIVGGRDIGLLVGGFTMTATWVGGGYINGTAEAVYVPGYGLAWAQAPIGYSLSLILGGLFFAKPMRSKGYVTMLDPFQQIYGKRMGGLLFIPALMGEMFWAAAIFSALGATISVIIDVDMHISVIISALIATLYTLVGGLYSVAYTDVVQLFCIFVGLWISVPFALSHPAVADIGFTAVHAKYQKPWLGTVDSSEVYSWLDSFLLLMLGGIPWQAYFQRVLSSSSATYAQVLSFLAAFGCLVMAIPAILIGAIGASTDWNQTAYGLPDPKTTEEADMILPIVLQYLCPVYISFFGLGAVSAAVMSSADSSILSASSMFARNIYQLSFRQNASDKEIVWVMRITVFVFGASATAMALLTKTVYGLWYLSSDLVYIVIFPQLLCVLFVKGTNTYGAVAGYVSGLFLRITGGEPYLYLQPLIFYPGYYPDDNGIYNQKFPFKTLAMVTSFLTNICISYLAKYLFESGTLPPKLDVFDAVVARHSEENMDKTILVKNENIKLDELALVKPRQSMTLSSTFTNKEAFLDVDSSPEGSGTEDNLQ
A1 inh: inhibitors of the anti-apoptotic protein A1, read as caspase activation; 330,000 compounds, 0.066% hits; caspase activation, % (test concentration not listed); MEF A1-2A-BIM cells, Caspase-Glo 3/7 luminescence, 3 h; percent of clofoctol response, vehicle zero; AID 2462;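 active = over half of replicate activation scores above 10%, or exactly half above 10 with the replicate mean above 10; inconclusive = replicate mean below 10 yet half the replicates above 10; inactive = over half of replicates below 10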
CHT PAM: allosterically activates the human high affinity choline transporter; CHT-expressing cells, membrane potential dye, choline EC20; active compounds read high; LV-AA mutant CHT in HEK293 cells; B-score at 10 µM; 310,000 compounds, 0.49% hits; AID 488977;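 active = initial fluorescence not abnormally high and integrated response B-score, plate-corrected, over 3 SD above library mean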
NALP1 inh: NALP1 inhibition | S. cerevisiae NALP1/ASC/caspase-1 growth, X-gal OD620, 72 h | inhibition, % at 10 µM | 280,000 compounds, 0.61% hits; in the data active = inhibition mostly above about 24%, no sharp cut-off; inactive = mostly below about 32%
Mot1-301 SUMO: blocks SUMOylation pathway, rescuing yeast Mot1-301 growth. S. cerevisiae Mot1-301 growth rescue, ATP luminescence, 38.5C; percent above DMSO median, 100 means doubled. growth rescue, % at 18.8 µM. 320,000 compounds, 1% hits. AID 2716;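 active = every valid replicate shows activation above 250% relative to neutral control wells; inactive = the rest, any valid replicate at or below 250%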
Large screens that a line does not name were inactive; ! = repeats disagree.

COc1ccc(CN2CCN(c3ncccn3)CC2)c(OC)c1	none
CCC1(c2ccc(F)cc2)NC(=O)N(CC(=O)N(C)C2CCS(=O)(=O)C2)C1=O (centres undefined)	none (no result: NALP1 inh)
O=C(O)CNC(=S)N(Cc1ccccc1F)C1CCCCC1	Mot1-301 SUMO active
CCN(CC)c1ccc(N2C(=O)/C(=C\c3cccs3)SC2=S)cc1	none
Cc1ccc(C(=O)NCCCNC(=O)COc2ccc(C)c(C)c2)cn1	Mot1-301 SUMO 289
C[C@@]12CCC3[C@@](CCC4[C@@]3(C)CCC[C@@]4(C)C(=O)O)(CC1=O)C2 (some centres undefined)	none (no result: CHT block, CHT PAM, NALP1 inh)
CN1C2=C(C(=O)CC(C)(C)C2)C(c2cccs2)C2=C1CC(C)(C)CC2=O	none (no result: NALP1 inh)
O=C(NC(=S)Nc1cccnc1)c1cc2ccccc2o1	NALP1 inh 47
O=S(=O)(NC1CCCCC1)c1ccc(Cl)s1	NALP1 inh 41
CCCn1c(CN2CCN(C(=O)c3ccco3)CC2)nc2cc(S(=O)(=O)N(C)C)ccc21	none (no result: CHT block, A1 inh, CHT PAM, NALP1 inh, Mot1-301 SUMO)
CO[C@H]1C[C@@H]2CC[C@@H](C)[C@@](O)(O2)C(=O)C(=O)N2CCCC[C@H]2C(=O)O[C@H]([C@H](C)C[C@@H]2CC[C@@H](O)[C@H](OC)C2)CC(=O)[C@H](C)C=C(C)[C@@H](O)[C@@H](OC)C(=O)[C@H](C)C[C@H](C)C=CC=CC=C1C	NALP1 inh 66 (no result: NLRP3 yeast inh, CHT block, A1 inh, CHT PAM, Mot1-301 SUMO)
O=C(NC1CCCC1)C1CCN(C(=O)c2ccccc2Cl)CC1	none
COc1cccc(/C=C/C(=O)c2ccc[nH]2)c1	NALP1 inh 42
COc1ccc(NC(=O)Nc2ccc3c(c2)CC(=O)N([C@H](C)CO)C[C@@H](C)[C@H](CN(C)C(=O)Nc2ccccc2)O3)cc1	none (no result: CHT block, CHT PAM, NALP1 inh)
CCCn1c(SCC(=O)Nc2nnc(CC)s2)nnc1-c1ccncc1	NALP1 inh 30
Cc1c(CCOC(=O)C23CC4(C)CC(C)(CC(C)(C4)C2)C3)sc[n+]1CC(=O)c1ccccc1	none
CC(C)c1nnc(NC(=O)C2CCN(C(=O)Nc3ccccc3)CC2)s1	none
Cc1ccc(-c2ccc(/C=C(\C#N)C(=O)Nc3cc(C)nn3-c3ccccc3)o2)cc1	A1 inh 33
Clc1ccc2c(N/N=C/c3cccc(Br)c3)ccnc2c1	NALP1 inh 47 (no result: NLRP3 yeast inh)
CCCc1c(C(=O)NNc2cccc(Cl)c2)cnn1-c1ccccc1	Mot1-301 SUMO 478
CCN(CC)c1ccc(S(=O)(=O)N2CCOCC2)cc1NC(=O)CSc1nncs1	none (no result: NALP1 inh)
COc1ccc(/C=C2\CC/C(=C\c3ccc(OC)c(OC)c3)C2=O)cc1OC	none
CCCN(CC(=O)Nc1ccccc1OC)C(=O)CC1CCCC1	none (no result: CHT block, CHT PAM, NALP1 inh)
Cc1ccc(NC(=O)Cn2nnc(C(=O)Nc3ccc(F)c(Cl)c3)c2N)cc1	NALP1 inh 37
CCc1nn(C)c(-c2n[nH]c(=S)n2N)c1Cl	none
COc1ccccc1CNC(=O)[C@H](NC(=O)C1CCN(C(=O)[C@@H](N)CCSC)CC1)C(C)C	none
c1ccc(C[n+]2csc3ccccc32)cc1	none
COc1ccc(C(=O)O)c(OC)n1	Mot1-301 SUMO 313
COc1ccccc1OCCCOc1ccc(/C=C2\SC(=O)NC2=O)cc1OC	none
Cc1nn(C(=O)c2ccccc2)c2c1C(=O)CC(C)(C)C2	Mot1-301 SUMO 495
CCCOc1ccc(C(=O)Nc2ccc(CN3CCOCC3)cc2)cc1	none
CC(NCc1ccc(F)cc1)C(=O)NC1CCCCC1 (centres undefined)	NALP1 inh 44
COc1ccc(CN2CSC(=S)N(Cc3ccc(OC)cc3)C2)cc1	Mot1-301 SUMO 328
Cc1ccc2nc3c(cc(C(=O)NC4CCCC4)c(=N)n3CCCn3ccnc3)c(=O)n2c1	CHT PAM 6.4
O=C(O)C1CC=CCC1C(=O)N1CCN(c2nc(-c3ccccc3Cl)c3cc(Br)ccc3n2)CC1 (centres undefined)	NALP1 inh 27
O=C(c1ccc(Cl)cc1)N1CCCC(C(=O)N2CCN(c3ccccc3)CC2)C1 (centres undefined)	NALP1 inh 44
Cc1ccc(S(=O)(=O)Cc2cc(F)c([N+](=O)[O-])cc2[N+](=O)[O-])cc1	CHT block -6.4, NALP1 inh 47
CCCCC1=CC2=C(c3ccco3)C(=O)C(C)(OC(=O)c3ccc(OC)cc3)C(=O)C2=CN1C1CCCC1 (centres undefined)	CHT block -7 (no result: NALP1 inh)
COc1ccc(C2C3=C(N=C4SCC(=O)N42)c2ccccc2CC3)cc1 (centres undefined)	NALP1 inh 38 (no result: Mot1-301 SUMO)
CC(C)(C)CNC(=O)[C@]1(C)CCC[C@@]2(C)C3CC[C@@]4(C)C[C@]3(CCC21)CC4=O (some centres undefined)	none (no result: CHT block, CHT PAM, NALP1 inh)
COc1ccccc1NC(=O)CSC1CC(=O)N(c2ccc3c(c2)OCO3)C1=O (centres undefined)	NALP1 inh 31
O=C1CC(N2CCCCCC2)C(=O)N1c1ccc(F)cc1 (centres undefined)	NALP1 inh 37
CN(CC(=O)Nc1cccc(F)c1)C(=O)COc1cccc2c1OC(C)(C)C2	NALP1 inh 32
N#C/C(=C(/O)c1ccc2c(c1)OCO2)c1nc2cc(C(F)(F)F)ccc2s1	CHT block -8.3
CC(C)(C)n1nc2c(c1NC(=O)Cc1ccc([N+](=O)[O-])cc1)CS(=O)(=O)C2	none
Cc1nn(Cc2c(Cl)cccc2Cl)c(C)c1NC(=O)c1cn(-c2ccccc2)nc1-c1ccccc1	A1 inh 13
OCCC1CN(Cc2cccn2-c2cccnc2)CCN1Cc1ccc(F)cc1 (centres undefined)	Mot1-301 SUMO 358
Cn1c(=O)c2c(nc(N3CCOCC3)n2CCc2ccccc2)n(C)c1=O	none
COc1ccc(-n2c(C)n[nH]c2=O)cc1OC	Mot1-301 SUMO 347
O=C(CCNC(=O)c1ccco1)NC(Cc1c[nH]c2ccccc12)C(=O)O (centres undefined)	none (no result: CHT block, CHT PAM, NALP1 inh)
COc1cc(OC)cc(C(=O)NC(C(=O)Nc2ccc3c(c2)OCO3)C(C)C)c1 (centres undefined)	none (no result: CHT block, CHT PAM, NALP1 inh)
COc1ccc(N(C)C(=O)C2CCN(S(=O)(=O)c3cccc4nonc34)CC2)cc1	none
O=C(Nc1cc(C(F)(F)F)ccc1N1CCOCC1)c1ccc[n+]([O-])c1	none
Cn1c(=O)c2c(nc(N3CCc4ccccc4C3)n2Cc2ccccc2F)n(C)c1=O	none
CCOC(=O)c1ccc2c(c1)n(CCO)c(C)[n+]2CC	none
Cc1ccc(OCC(=O)NCCNC(=O)c2ccco2)cc1	Mot1-301 SUMO 348
O=C(COC(=O)c1cc(S(=O)(=O)N2CCOCC2)ccc1O)Nc1cc(S(=O)(=O)N2CCCC2)ccc1Cl	Mot1-301 SUMO 352
C=CCc1cccc2cc(C(=O)Nc3cccc(C(=O)O)c3)c(=O)oc12	CHT block -6.5 (no result: NALP1 inh)
CN1C(C(=O)NCc2cccc(C(F)(F)F)c2)CC2Cn3c(nc4cc(Cl)c(Cl)cc43)C21 (centres undefined)	Mot1-301 SUMO 277 (no result: NALP1 inh)

Screening results from PubChem.
